Glomerular separation data for 35 compounds are collected here from the supplement of paper PMC7366291.

Structures can show the parent of a compound that is named as a salt. ± gives the standard deviation.

In this experiment the test system is Danio rerio Tg(wt1b:EGFP) embryo, pronephros. The experiment in a line: glomerular separation, fold change vs DMSO control; higher = glomeruli further apart (abnormal). The note with it: 25 µM; exposure: 24-48 hpf. Summed up:
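Dechorionated Tg(wt1b:EGFP) zebrafish embryos were treated with 25 μM compound in 0.5% DMSO, in HEPES-buffered E3 with 0.003% PTU, from 24 to 48 hpf at 28.5°C. On maximum projections of dorsal pronephros images, 16 hand-placed reference points in Fiji gave distances and angles, and values more than 2 SD from the feature mean were left out. Results are fold changes over the mean of same-day DMSO-treated embryos.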
As for `CCN(CC)C(C)C(=O)c1ccccc1` (stereo not given) [Amfepramone hydrochloride], the glomerular separation came out at 0.872 ± 0.24.

In turn, `Fc1ccc(C(OCCN2CCN(CCCc3ccccc3)CC2)c2ccc(F)cc2)cc1` showed a glomerular separation of 5.45 ± 2.3.

As for `CC(=O)OCC(=O)[C@H]1CC[C@H]2[C@@H]3CC[C@H]4C[C@H](O)CC[C@]4(C)[C@H]3C(=O)C[C@]12C` [Alfadolone acetate], the glomerular separation amounted to 1.22 ± 0.64.

Compound `NC(=O)C[S+]([O-])C(c1ccccc1)c1ccccc1` (stereo not given) [Modafinil] displayed a glomerular separation of 1.04 ± 0.25.

`NC(=O)OCCCc1ccccc1` [Phenprobamate] came in with a glomerular separation of 0.999 ± 0.4.

Take `CC(Cc1ccccc1)NCCC(c1ccccc1)c1ccccc1` (stereo not given) [Prenylamine lactate]: the glomerular separation came to 1.05 ± 0.22.

In the case of `CNC(C)(C)Cc1ccccc1` [Mephentermine hemisulfate], the glomerular separation is 0.946 ± 0.41.

In turn, `CC(=O)[C@H]1CC[C@H]2[C@@H]3CC[C@H]4C[C@H](O)CC[C@]4(C)[C@H]3C(=O)C[C@]12C` [Alfaxalone] came in with a glomerular separation of 0.896 ± 0.36.

In turn, `CN1[C@@H]2CC[C@H]1C[C@@H](OC(=O)[C@H](CO)c1ccccc1)C2` [Hyoscyamine (L)] displayed a glomerular separation of 0.956 ± 0.51.

Compound `C[C@]12CC[C@@H](O)C[C@@H]1CC[C@@H]1[C@@H]2CC[C@]2(C)C(=O)CC[C@@H]12` [Androsterone] displayed a glomerular separation of 0.907 ± 0.17.

For the compound `OC(c1ccccc1)(c1ccccc1)C1CCNCC1` [Azacyclonol], the glomerular separation is 0.869 ± 0.25.

With `O=C(CCCN1CCC(n2c(=O)[nH]c3ccccc32)CC1)c1ccc(F)cc1` [Benperidol], the glomerular separation stood at 1.04 ± 0.25.

On to `O=[N+]([O-])O[C@@H]1CO[C@H]2[C@@H]1OC[C@@H]2O` [Isosorbide mononitrate], for which the glomerular separation came out at 0.951 ± 0.48.

Regarding `CCCC(C)C1(CC)C(=O)NC(=O)NC1=O` (stereo not given) [Pentobarbital], the glomerular separation worked out at 1.63 ± 0.87.

For the compound `CCN[C@@H](C)Cc1cccc(C(F)(F)F)c1` [Dexfenfluramine hydrochloride], the glomerular separation is 0.736 ± 0.23.

`C[N+]1(C)CCCC(OC(=O)C(O)(c2ccccc2)c2ccccc2)C1` (stereo not given) [Mepenzolate bromide] showed a glomerular separation of 1.4 ± 0.8.

`CC[C@@H](CO)NC(=O)[C@@H]1C=C2c3cccc4[nH]cc(c34)C[C@H]2N(C)C1` [Methylergometrine maleate] yielded a glomerular separation of 1.12 ± 0.46.

With `N[C@@H]1C[C@H]1c1ccccc1` [Tranylcypromine hydrochloride], the glomerular separation came to 1.03 ± 0.28.

In turn, `CCC(=O)O[C@H]1CC[C@H]2[C@@H]3CCC4=CC(=O)CC[C@]4(C)[C@H]3CC[C@]12C` [Testosterone propionate] yielded a glomerular separation of 1.12 ± 0.46.

As to `CC(=O)O[C@H]1C[C@H](O[C@H]2[C@@H](O)C[C@H](O[C@H]3[C@@H](O)C[C@H](O[C@H]4CC[C@@]5(C)[C@H](CC[C@@H]6[C@@H]5C[C@@H](O)[C@]5(C)[C@@H](C7=CC(=O)OC7)CC[C@]65O)C4)O[C@@H]3C)O[C@@H]2C)O[C@H](C)[C@H]1O[C@@H]1O[C@H](CO)[C@@H](O)[C@H](O)[C@H]1O` [Lanatoside C], the glomerular separation was determined as 1.4 ± 0.72.

For `CCCN1C[C@H](CSC)C[C@@H]2c3cccc4[nH]cc(c34)C[C@H]21` [Pergolide mesylate], the glomerular separation turned out to be 1.26 ± 0.37.

`c1ccc2nc(N3CCNCC3)ccc2c1` [Quipazine dimaleate salt] yielded a glomerular separation of 1.09 ± 0.53.

With `C[C@]12CC[C@@H](O)C[C@H]1CC[C@@H]1[C@@H]2CC[C@]2(C)C(=O)CC[C@@H]12` [3-alpha-Hydroxy-5-beta-androstan-17-one], the glomerular separation was determined as 1.13 ± 0.44.

As to `CN1C[C@H](CNC(=O)OCc2ccccc2)C[C@@H]2c3cccc4c3c(cn4C)C[C@H]21` [Metergoline], the glomerular separation amounted to 0.977 ± 0.48.

For the compound `Oc1ccc2c3c1O[C@H]1[C@@H](O)CC[C@@]4(O)[C@@H](C2)N(CC2CCC2)CC[C@]314` [Nalbuphine hydrochloride], the glomerular separation stood at 0.874 ± 0.27.

With `C[C@]12CC[C@H]3[C@@H](CCC4=CC(=O)CC[C@@H]43)[C@@H]1CC[C@@H]2O` [Nandrolone], the glomerular separation came to 1.02 ± 0.42.

On to `CNCC(O)c1ccc(O)cc1` (racemic) [(+,-)-Synephrine], for which the glomerular separation was 1.01 ± 0.41.

`C[C@H](N)[C@H](O)c1ccc(O)c(O)c1` [Levonordefrin] displayed a glomerular separation of 1.13 ± 0.33.

In turn, `CCC1(CC)C(=O)C=CNC1=O` [Pyrithyldione] came in with a glomerular separation of 0.785 ± 0.31.

`NCCCNCCSP(=O)(O)O` [Amifostine]: the glomerular separation amounted to 0.91 ± 0.29.

In the case of `NCCc1c[nH]c2ccc(O)cc12` [Serotonin hydrochloride], the glomerular separation was 1.61 ± 1.2.

The compound `COc1cccc(C2(O)CCCCC2CN(C)C)c1` (stereo not given) [Tramadol hydrochloride] returned a glomerular separation of 0.728 ± 0.23.

Take `C[C@@]12N[C@@H](Cc3ccccc31)c1ccccc12` [(-)-MK 801 hydrogen maleate]: the glomerular separation is 1.02 ± 0.29.

For `CCC(C)C1O[C@]2(C=C[C@@H]1C)C[C@@H]1CC(C/C=C(\C)[C@@H](OC3C[C@H](OC)[C@@H](OC4C[C@H](OC)[C@@H](O)[C@H](C)O4)[C@H](C)O3)[C@@H](C)/C=C/C=C3\COC4[C@H](O)C(C)=CC(C(=O)O1)[C@]34O)O2` (stereo not given in full) [Avermectin B1a], the glomerular separation is 2.03 ± 1.1.

The compound `C#C[C@]1(O)CC[C@H]2[C@@H]3CCC4=CC(=O)CCC4=C3C=C[C@@]21CC` [Gestrinone] came in with a glomerular separation of 1.64 ± 0.91.
